The source of these data is PubChem BioAssay (NCATS).

Structures are written as SMILES. Inconclusive results are not listed. Unmarked numbers belong to inactive results. Calls of active or inactive are those of the source. Calls come from the whole dose curve; as a rule, active = well fitted inhibition curve with a large enough effect; inconclusive = small, poorly fitted or top-dose-only effect; inactive = no such curve, though single readings can be large or run the other way.
% is set by controls: 0 for no effect and ±100 for the full control effect; potency is the fitted concentration of half-maximal effect.

The experiment deals with Thioredoxin reductase 1, cytoplasmic (Rattus norvegicus) (UniProt O89049). Nature of the experiment: qHTS Assay for Inhibitors of Mammalian Selenoprotein Thioredoxin Reductase 1 (TrxR1) (AID 488773). Note: nearly all actives have a fitted effect of over 40% in size. Conditions: purified TrxR1 enzyme activity; Potency: inhibition; series mostly up to 57.1 µM; activity change, negative = inhibition: at the top concentration. An excerpt: The selenoprotein thioredoxin reductase (TrxR; EC 1.8.1.9) is a FAD containing homodimeric pyridine nucleotide-disulfide oxidoreductase with many cellular roles. Together with NADPH and its prime substrate thioredoxin (Trx), the enzyme forms the core of the Trx system. The mammalian Trx system exerts a wide spectrum of functions including redox regulation, antioxidant defense, regulation of transcription factors as well as support of cell growth and replication. Many of these functions involve the reduction of Trx, which may subsequently reduce a number of different substrates including ribonucleotide reductase, peroxiredoxins or NFkB. Mammalian TrxR itself also has a broad substrate specificity, reducing both protein and non-protein substrates, including low molecular weight compounds such as dehydroascorbate, lipoic acid, ubiquinone, and juglone. In addition, several drugs in clinical use for anticancer treatment are indeed known to target TrxR1.
Thioredoxin reductase 1, cytoplasmic (Rattus norvegicus), sequence (O89049 whole entry, looked up): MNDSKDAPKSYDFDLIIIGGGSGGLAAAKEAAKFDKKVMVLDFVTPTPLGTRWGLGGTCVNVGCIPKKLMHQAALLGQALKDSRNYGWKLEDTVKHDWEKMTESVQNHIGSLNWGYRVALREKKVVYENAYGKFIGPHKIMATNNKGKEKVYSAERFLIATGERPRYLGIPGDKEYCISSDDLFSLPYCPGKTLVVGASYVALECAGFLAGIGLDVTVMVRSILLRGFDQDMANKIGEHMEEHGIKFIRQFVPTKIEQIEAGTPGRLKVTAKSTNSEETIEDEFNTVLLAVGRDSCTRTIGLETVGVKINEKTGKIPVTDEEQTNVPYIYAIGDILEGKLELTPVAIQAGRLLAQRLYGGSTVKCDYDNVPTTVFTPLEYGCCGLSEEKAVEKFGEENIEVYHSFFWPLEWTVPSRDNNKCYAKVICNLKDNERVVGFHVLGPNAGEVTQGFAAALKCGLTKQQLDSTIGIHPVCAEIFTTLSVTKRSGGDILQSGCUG
This BioAssay is a validation of an NADPH fluorescence-based, dual-purpose qHTS rTrxR1 assay designed to find potential inhibitors and substrates of rTrxR1. For this particular BioAssay, actives are potential inhibitors. See related BioAssay for substrate data deposition.
Assay protocol: 2 uL of reagents (buffer in column 4 as negative control and 90 nM rTrxR1 in columns 1-3 and 5-48) were dispensed into Greiner black solid-bottom 1,536-well assay plates, followed by 1 uL of NADPH (400 uM final concentration) to each well. The plates were centrifuged at 1000 rpm for 15 seconds and subsequently incubated for 5 min at room temperature (~22 deg C) to allow for rTrxR1 reduction. Compounds (23 nL) were then transferred via Kalypsys pin tool equipped with 1536-pin array (10 nL slotted pins, V&P Scientific, San Diego, CA). In addition, a duplicate 2-fold serial dilution of the control compounds auranofin, a known gold-based TrxR1 inhibitor, and juglone (5-hydroxy-1,4-naphthoquinone), a natural TrxR1 substrate, were pin-transferred to columns 2 and 3, respectively. After incubation for 15 min at room temperature (~22 deg C), 1 uL of selenite (400 uM final concentration) were dispensed to each well. The plate was immediately transferred to a ViewLux high-throughput CCD imager (PerkinElmer), wherein kinetic measurements of NADPH fluorescence (Ex 340 nm, Em 450 nm) were acquired (8 minute kinetic read, see Table 1). Read 1 was utilized to assess the capacity of a compound to serve as an rTrxR1 substrate, i.e. a decrease in NADPH fluorescence compared to the no-compound background is an indication of a substrate behavior for that particular compound. For inhibitory activity of a compound, delta values, computed as the difference in fluorescence intensity between the first and last reads of an 8-minute time kinetic window, were used. All reagents were diluted in an assay buffer consisting of 50 mM Tris-HCl, pH 7.5, 2 mM EDTA, and 0.01% Tween-20.
Throughout the screen, reagent bottle and all liquid lines were made light-tight to minimize reagent degradation. All screening operations were performed on a fully integrated robotic system (Kalypsys, San Diego, CA) containing one RX-130 and two RX-90 anthropomorphic robotic arms (Staubli, Duncan, SC). Library plates were screened starting from the lowest and proceeding to the highest concentration, and a 'double-pinning' step of the highest concentration was required to access higher concentrations of compounds. Vehicle-only plates, with DMSO being pin-transferred to the columns 5-48, were inserted uniformly at the beginning and the end of each library in order to monitor and record any shifts in the background, which can be affected by reagent dispensers or loss in enzyme activity over time. Screening data were corrected, normalized, and concentration-effect relationships were derived by using publicly-available curve fitting algorithms developed in-house (http://ncgc.nih.gov/pub/openhts).
On to `Cc1cc(NC2CCCCC2)nc(-n2nc(C)cc2C)n1`, for which the “activity change, negative = inhibition” value was -1.43%.

In the case of `Clc1ccc(N2CCN(Cc3c[nH]c4ncccc34)CC2)cc1`, the “activity change, negative = inhibition” value is -2.59%.

On to `CSc1ccccc1N1CCN(CCCCCC(=O)NC2CCCc3ccccc32)CC1` (stereo not given), for which the “activity change, negative = inhibition” value is 0.621%.

As for `COc1ccc(NC(=O)/C=C/c2ccc(Cl)cc2)cc1`, the “activity change, negative = inhibition” value was -5.62%.

Turning to `C[C@@H](NC(=O)/C(C#N)=C/c1ccc(O)c(O)c1)c1ccccc1`, the “activity change, negative = inhibition” value is -11.2%.

For `N#C/C(=C\c1c[nH]c2ccccc12)C(=O)c1ccc(O)c(O)c1`, the “activity change, negative = inhibition” value was -14.7%.

As to `CNCC[C@H](Oc1ccc(C(F)(F)F)cc1)c1ccccc1`, the “activity change, negative = inhibition” value is 7.3%.

With `CC(=O)N[C@H](C(=O)O)C(C)(C)SN=O`, the “activity change, negative = inhibition” value was -3.02%.

On to `CC[C@@H](C)[C@H]1O[C@]2(CC[C@H]1C)C[C@@H]1C[C@@H](CC=C(C)[C@@H](O[C@H]3C[C@H](OC)[C@@H](O[C@H]4C[C@H](OC)[C@@H](O)[C@H](C)O4)[C@H](C)O3)[C@@H](C)C=CC=C3CO[C@@H]4[C@H](O)C(C)=C[C@@H](C(=O)O1)[C@]34O)O2`, for which the “activity change, negative = inhibition” value was -12.7%.

As for `Nc1nc(Cl)nc2c1ncn2[C@@H]1O[C@H](CO)[C@@H](O)[C@H]1O`, the “activity change, negative = inhibition” value is -5.63%.

As to `CNC(=O)[C@H]1O[C@@H](n2cnc3c(NCc4cccc(I)c4)ncnc32)[C@H](O)[C@@H]1O`, the “activity change, negative = inhibition” value is 3%.

For `NC[C@@H]1O[C@H](C23CC4CC(CC(C4)C2)C3)Cc2c1ccc(O)c2O`, the “activity change, negative = inhibition” value was -8.89%.

On to `Fc1cccc(/C=N/N=C/c2cccc(F)c2)c1`, for which the “activity change, negative = inhibition” value is -13.1%.

With `CCCCCCCCCCCCCCCC(=O)NCC(COP(=O)([O-])OCC[N+](C)(C)C)OCC` (stereo not given), the “activity change, negative = inhibition” value was 9.01%.

Regarding `COc1ccccc1N1CCN(CCCCNS(=O)(=O)c2cccc3c(N(C)C)cccc23)CC1`, the “activity change, negative = inhibition” value is -11.1%.

On to `CC(C)NC[C@H](O)COc1cccc2[nH]ccc12`, for which the “activity change, negative = inhibition” value was 17.6%.

For `CN1C2CCC1CC(OC(=O)C(O)c1ccccc1)C2` (stereo not given), the “activity change, negative = inhibition” value is 4.96%.

On to `Cn1c(=O)c2[nH]c(-c3ccccc3)nc2n(C)c1=O`, for which the “activity change, negative = inhibition” value was -2.22%.

Turning to `N#C/C(=C\c1ccc(O)c(O)c1)C(=O)NCCCc1ccccc1`, the “activity change, negative = inhibition” value was -15.7%.

As to `NCCCCCCCCCCN`, the “activity change, negative = inhibition” value was -16.9%.

For the compound `COc1cc2c(CCNC(C)=O)c[nH]c2cc1Cl`, the “activity change, negative = inhibition” value was 5.53%.

On to `O=C(O)CCCC[C@@H]1CCSS1`, for which the “activity change, negative = inhibition” value is -5.07%.

In the case of `Nc1ncnc2c1ncn2[C@@H]1O[C@H](COP(=O)(O)OP(=O)(O)OP(=O)(O)OP(=O)(O)OC[C@@H]2O[C@H](n3cnc4c(N)ncnc43)[C@@H](O)[C@H]2O)[C@@H](O)[C@H]1O`, the “activity change, negative = inhibition” value is 5.13%.

Take `O=[N+]([O-])c1ccc(CSc2ncnc3c2ncn3[C@@H]2O[C@H](CO)[C@@H](O)[C@H]2O)cc1`: the “activity change, negative = inhibition” value was -9.95%.

Regarding `O=C1/C(=C/c2ccsc2)CC/C1=C\c1cccs1`, the “activity change, negative = inhibition” value was -21.1%.

`CCCCCCCCCCCCCCCCCC(=O)NCC(COP(=O)([O-])OCC[N+](C)(C)C)OCC` (stereo not given): the “activity change, negative = inhibition” value is -5.1%.

Turning to `C=CC(=O)c1ccc(CCCCCC)cc1`, the Potency is 15 µM (active).

With `O=[N+]([O-])c1ccc2c(c1)S(=O)(=O)C=C2`, the Potency is 2.12 µM (active).

With `O=C(O)c1cc([N+](=O)[O-])ccc1NCCCc1ccccc1`, the “activity change, negative = inhibition” value was -6.19%.

As for `CC(C)(C=O)Cc1cc(C(C)(C)C)c(O)c(C(C)(C)C)c1`, the “activity change, negative = inhibition” value was -13.3%.

Take `NS(=O)(=O)C#Cc1ccccc1`: the Potency is 4.74 µM (active).

Turning to `N=C(N)SCCc1ccc(CCSC(=N)N)cc1`, the “activity change, negative = inhibition” value is -9.23%.

Consider `NC(=S)NCCC[C@H](N)C(=O)O`, for which the “activity change, negative = inhibition” value is -6.69%.

With `O=C1NC(O)=NC1(c1ccccc1)c1ccccc1`, the “activity change, negative = inhibition” value is 31.1%.

With `CCCCN1CCC(n2c(=O)[nH]c3ccccc32)CC1`, the “activity change, negative = inhibition” value was -11%.

On to `CSc1nc(N)c2ncn([C@@H]3O[C@H](COP(=O)(O)OP(=O)(O)OP(=O)(O)O)[C@@H](O)[C@H]3O)c2n1`, for which the “activity change, negative = inhibition” value was -0.104%.

Consider `C#CCN1C(C)=C(C(=O)OC)C(c2cccc([N+](=O)[O-])c2)C(C(=O)OCC)=C1C` (stereo not given), for which the “activity change, negative = inhibition” value was -1.96%.

As for `S=C(S)OC1CC2CC1C1CCCC21` (stereo not given), the “activity change, negative = inhibition” value was -15.7%.

Consider `CN1CCc2cc(O)c(O)cc2C(c2ccccc2)C1` (stereo not given), for which the “activity change, negative = inhibition” value is -26.6%.

`Cn1ncc(S(=O)(=O)Cc2ccccc2)c(Br)c1=O`: the Potency was 0.947 µM (active).
